Laboratory results taken from the supplement of paper PMC10849652.
Targets with a hit are over-represented here; the source holds about 7,900 in all. About 0.6% of all pairs of compound and target were hits. Unmarked numbers belong to inactive results.

Compound: c1ccc([C@@H]2C[C@H]2NC2CCNCC2)cc1
Assay: log2 fold change, soluble protein after heating vs DMSO (PISA); higher = thermal stabilisation; K562 cells, 10 uM, 30 min; active = over 0.2 and 3.5 SD of the protein, either way, in both replicates (recomputed)
Method in brief: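 Soluble protein was defined as the supernatant after 21,000xg for 90 min. It came from K562 cells at 2×10^6 cells/mL given 10 μM compound for 30 min, heated in aliquots for 3 min across 48°C-58°C, pooled, and extracted in PBS with 0.5% NP-40 at 4°C, and was quantified by TMTpro 16plex LC-MS/MS with equalised channel sums. Thermal stability against control samples, from duplicates, is reported as log2 fold change.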

Chain of UniProt O95379 (O95379 whole entry, looked up): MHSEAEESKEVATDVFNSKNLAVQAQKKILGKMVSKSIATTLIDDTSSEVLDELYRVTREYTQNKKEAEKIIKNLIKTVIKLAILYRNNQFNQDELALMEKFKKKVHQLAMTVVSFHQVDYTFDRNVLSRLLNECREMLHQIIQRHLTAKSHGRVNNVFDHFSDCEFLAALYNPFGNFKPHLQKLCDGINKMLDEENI
Chain of UniProt Q8N2K1 (Q8N2K1 whole entry, looked up): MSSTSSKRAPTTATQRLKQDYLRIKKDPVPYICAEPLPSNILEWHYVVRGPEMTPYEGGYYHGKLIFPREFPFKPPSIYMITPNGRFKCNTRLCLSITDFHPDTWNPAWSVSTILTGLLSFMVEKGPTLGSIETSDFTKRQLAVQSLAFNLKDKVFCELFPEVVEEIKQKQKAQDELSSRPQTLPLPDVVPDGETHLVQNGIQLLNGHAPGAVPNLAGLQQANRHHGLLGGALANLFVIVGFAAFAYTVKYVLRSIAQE
Chain of UniProt P26368 (P26368 whole entry, looked up): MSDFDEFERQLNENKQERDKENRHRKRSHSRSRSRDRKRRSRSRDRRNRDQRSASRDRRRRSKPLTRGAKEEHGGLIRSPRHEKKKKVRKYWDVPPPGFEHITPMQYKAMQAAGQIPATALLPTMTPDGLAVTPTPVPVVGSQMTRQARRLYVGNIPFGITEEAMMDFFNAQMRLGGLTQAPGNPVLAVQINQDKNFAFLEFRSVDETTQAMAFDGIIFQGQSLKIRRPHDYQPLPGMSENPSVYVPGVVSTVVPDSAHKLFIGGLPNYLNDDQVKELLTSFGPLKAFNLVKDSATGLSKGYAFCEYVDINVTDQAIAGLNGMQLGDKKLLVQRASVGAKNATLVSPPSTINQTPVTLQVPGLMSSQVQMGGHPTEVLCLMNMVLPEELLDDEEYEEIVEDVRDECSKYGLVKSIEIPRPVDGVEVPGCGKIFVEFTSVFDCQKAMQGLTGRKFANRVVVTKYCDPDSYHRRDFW
Chain of UniProt Q7Z7G8 (Q7Z7G8 whole entry, looked up): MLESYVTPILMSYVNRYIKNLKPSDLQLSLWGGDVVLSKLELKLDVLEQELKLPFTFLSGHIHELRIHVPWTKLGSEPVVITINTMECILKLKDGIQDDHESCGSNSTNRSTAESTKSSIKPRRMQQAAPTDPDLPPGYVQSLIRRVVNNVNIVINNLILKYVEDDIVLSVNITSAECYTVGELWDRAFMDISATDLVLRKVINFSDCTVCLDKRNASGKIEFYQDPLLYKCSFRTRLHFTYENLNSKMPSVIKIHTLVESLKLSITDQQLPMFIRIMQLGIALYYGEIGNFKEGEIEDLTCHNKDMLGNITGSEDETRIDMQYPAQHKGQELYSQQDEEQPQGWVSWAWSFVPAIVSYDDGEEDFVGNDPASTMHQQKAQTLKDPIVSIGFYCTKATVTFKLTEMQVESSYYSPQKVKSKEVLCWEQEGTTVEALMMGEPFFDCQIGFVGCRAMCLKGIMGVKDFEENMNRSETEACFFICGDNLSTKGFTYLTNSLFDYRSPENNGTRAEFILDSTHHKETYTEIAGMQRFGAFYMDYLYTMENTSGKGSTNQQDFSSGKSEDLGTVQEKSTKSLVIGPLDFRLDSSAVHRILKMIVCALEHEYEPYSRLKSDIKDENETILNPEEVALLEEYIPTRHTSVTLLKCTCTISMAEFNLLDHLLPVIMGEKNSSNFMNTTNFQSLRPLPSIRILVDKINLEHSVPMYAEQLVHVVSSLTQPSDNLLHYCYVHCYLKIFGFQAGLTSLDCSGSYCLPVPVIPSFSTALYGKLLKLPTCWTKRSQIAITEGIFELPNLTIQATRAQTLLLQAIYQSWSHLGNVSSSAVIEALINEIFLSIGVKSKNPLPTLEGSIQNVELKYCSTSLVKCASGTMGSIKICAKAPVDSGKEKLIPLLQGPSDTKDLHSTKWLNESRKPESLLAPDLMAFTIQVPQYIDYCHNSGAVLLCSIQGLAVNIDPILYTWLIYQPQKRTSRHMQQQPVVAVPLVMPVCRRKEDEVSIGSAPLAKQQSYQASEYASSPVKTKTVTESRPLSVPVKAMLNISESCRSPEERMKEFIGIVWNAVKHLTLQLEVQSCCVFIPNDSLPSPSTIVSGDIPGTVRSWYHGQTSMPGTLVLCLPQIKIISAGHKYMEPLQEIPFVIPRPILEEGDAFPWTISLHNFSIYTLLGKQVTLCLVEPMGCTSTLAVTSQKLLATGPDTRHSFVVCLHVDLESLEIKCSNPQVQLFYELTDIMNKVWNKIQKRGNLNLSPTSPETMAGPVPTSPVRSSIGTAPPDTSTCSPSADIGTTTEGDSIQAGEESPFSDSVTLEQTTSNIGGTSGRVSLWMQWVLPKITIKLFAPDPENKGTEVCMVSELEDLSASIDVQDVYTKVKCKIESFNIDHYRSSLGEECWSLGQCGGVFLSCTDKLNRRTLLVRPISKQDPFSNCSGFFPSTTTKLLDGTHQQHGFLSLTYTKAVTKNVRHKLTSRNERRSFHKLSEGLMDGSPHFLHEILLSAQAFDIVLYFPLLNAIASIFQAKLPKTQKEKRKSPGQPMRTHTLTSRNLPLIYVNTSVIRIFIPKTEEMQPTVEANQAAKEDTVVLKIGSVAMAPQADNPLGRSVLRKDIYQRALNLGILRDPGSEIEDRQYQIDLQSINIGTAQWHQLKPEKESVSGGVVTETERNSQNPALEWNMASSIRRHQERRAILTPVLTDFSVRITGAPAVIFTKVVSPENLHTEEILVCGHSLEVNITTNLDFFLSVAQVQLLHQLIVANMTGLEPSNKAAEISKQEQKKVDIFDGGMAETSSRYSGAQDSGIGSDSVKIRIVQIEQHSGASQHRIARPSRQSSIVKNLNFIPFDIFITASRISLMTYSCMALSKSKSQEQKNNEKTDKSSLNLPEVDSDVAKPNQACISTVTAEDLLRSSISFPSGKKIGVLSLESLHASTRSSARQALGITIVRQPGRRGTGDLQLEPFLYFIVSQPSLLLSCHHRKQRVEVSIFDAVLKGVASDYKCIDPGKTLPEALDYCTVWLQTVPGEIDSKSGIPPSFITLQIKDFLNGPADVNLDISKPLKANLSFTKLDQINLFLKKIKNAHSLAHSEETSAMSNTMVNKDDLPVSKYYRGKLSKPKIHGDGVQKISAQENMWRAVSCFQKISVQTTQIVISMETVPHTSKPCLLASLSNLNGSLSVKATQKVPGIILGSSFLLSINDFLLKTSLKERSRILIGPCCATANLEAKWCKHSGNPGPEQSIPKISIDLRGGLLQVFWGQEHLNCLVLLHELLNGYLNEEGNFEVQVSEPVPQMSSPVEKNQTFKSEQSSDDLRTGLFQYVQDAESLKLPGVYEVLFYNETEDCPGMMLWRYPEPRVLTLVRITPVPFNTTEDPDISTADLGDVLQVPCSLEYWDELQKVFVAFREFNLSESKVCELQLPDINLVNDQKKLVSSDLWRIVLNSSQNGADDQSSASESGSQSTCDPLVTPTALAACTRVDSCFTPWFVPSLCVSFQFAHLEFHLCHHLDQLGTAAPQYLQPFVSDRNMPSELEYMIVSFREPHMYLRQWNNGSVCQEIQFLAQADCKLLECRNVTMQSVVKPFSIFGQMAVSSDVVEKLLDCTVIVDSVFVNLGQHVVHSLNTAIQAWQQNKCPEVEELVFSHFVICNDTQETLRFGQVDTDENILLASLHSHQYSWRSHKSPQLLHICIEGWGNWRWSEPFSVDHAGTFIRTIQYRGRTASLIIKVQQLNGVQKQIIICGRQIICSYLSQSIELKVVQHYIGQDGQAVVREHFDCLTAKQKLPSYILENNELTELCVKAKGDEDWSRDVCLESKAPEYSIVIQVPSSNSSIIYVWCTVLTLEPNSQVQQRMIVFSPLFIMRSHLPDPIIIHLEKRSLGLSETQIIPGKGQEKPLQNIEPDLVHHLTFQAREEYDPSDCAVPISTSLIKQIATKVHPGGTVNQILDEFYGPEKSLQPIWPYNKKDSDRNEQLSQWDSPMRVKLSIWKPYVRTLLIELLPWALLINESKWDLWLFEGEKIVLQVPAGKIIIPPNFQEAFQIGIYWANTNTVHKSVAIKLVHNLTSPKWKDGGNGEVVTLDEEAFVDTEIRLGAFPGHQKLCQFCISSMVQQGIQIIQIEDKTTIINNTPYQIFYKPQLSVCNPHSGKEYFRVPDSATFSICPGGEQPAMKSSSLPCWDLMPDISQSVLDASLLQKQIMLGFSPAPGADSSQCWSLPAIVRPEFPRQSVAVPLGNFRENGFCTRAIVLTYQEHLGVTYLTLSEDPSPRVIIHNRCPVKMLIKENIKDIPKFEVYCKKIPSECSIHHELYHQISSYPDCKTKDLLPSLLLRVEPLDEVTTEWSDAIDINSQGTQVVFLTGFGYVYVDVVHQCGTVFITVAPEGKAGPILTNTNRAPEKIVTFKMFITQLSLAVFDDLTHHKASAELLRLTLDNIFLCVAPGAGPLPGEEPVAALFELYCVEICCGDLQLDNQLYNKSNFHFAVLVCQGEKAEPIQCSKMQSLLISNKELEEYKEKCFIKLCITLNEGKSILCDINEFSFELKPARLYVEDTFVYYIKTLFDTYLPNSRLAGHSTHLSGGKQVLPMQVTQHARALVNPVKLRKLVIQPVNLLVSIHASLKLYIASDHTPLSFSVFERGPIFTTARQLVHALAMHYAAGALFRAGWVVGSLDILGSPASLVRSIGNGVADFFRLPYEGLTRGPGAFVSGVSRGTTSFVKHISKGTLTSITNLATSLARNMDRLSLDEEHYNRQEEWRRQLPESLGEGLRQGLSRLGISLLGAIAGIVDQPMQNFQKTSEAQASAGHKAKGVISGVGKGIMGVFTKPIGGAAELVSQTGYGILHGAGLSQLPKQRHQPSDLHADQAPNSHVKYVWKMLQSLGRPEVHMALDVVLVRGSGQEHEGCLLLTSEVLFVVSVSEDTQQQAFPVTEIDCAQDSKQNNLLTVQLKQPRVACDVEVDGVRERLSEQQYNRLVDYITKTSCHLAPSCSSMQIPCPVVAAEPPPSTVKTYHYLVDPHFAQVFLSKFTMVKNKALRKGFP
Chain of UniProt O00258 (O00258 whole entry, looked up): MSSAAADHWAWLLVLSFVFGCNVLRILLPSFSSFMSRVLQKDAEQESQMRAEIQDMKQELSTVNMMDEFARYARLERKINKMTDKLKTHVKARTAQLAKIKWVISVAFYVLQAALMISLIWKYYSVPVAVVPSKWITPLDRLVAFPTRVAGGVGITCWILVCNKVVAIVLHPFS

**Q.** How did the log2 fold change turn out when TRAPPC8 (UniProt Q9Y2L5) was run?
**A.** Its log2 fold change is -0.018.

**Q.** For VPS50 (UniProt Q96JG6), which log2 fold change is on record?
**A.** Its log2 fold change is 0.01.

**Q.** For TMTC3 (UniProt Q6ZXV5), which log2 fold change is on record?
**A.** Its log2 fold change is 0.005.

**Q.** For XRCC6 (UniProt P12956), which log2 fold change is on record?
**A.** Its log2 fold change is -0.003.

**Q.** With UTP4 (UniProt Q969X6) as the target, how does the log2 fold change read?
**A.** The log2 fold change was -0.021.

**Q.** How did the log2 fold change turn out when WDR43 (UniProt Q15061) was run?
**A.** Its log2 fold change is 0.001.

**Q.** For TMEM263 (UniProt Q8WUH6), which log2 fold change is on record?
**A.** The log2 fold change was -0.031.

**Q.** TRIP10 (UniProt Q15642) was tested. Which log2 fold change did it give?
**A.** Its log2 fold change is 0.037.

**Q.** With UHRF1BP1L (UniProt A0JNW5) as the target, how does the log2 fold change read?
**A.** Its log2 fold change is -0.018.

**Q.** For USP25 isoform 3 (UniProt Q9UHP3), which log2 fold change is on record?
**A.** Its log2 fold change is -0.007.

**Q.** How did the log2 fold change turn out when TUBA4A (UniProt C9JJQ8) was run?
**A.** Its log2 fold change is 0.229.

**Q.** TOE1 (UniProt Q96GM8) was tested. Which log2 fold change did it give?
**A.** Its log2 fold change is 0.014.

**Q.** Which log2 fold change does the source give for U2AF2 (UniProt P26368) here?
**A.** Its log2 fold change is 0.005.

**Q.** Which log2 fold change does the source give for WASHC5 (UniProt Q12768) here?
**A.** Its log2 fold change is -0.041.

**Q.** How did the log2 fold change turn out when VPS41 (UniProt P49754) was run?
**A.** The log2 fold change was -0.052.

**Q.** With TOP2A isoform 4 (UniProt P11388) as the target, how does the log2 fold change read?
**A.** The log2 fold change was 0.002.

**Q.** Which log2 fold change does the source give for TXNIP (UniProt Q9H3M7) here?
**A.** Its log2 fold change is -0.099.

**Q.** With TNFAIP8 isoform 4 (UniProt O95379) as the target, how does the log2 fold change read?
**A.** The log2 fold change was -0.011.

**Q.** With TXN2 (UniProt Q99757) as the target, how does the log2 fold change read?
**A.** Its log2 fold change is -0.067.

**Q.** Which log2 fold change does the source give for VPS33B (UniProt Q9H267) here?
**A.** The log2 fold change was -0.064.

**Q.** For TMEM177 (UniProt Q53S58), which log2 fold change is on record?
**A.** The log2 fold change was -0.002.

**Q.** How did the log2 fold change turn out when TXNL4B (UniProt Q9NX01) was run?
**A.** The log2 fold change was -0.12.

**Q.** For TXNRD1 (UniProt Q16881), which log2 fold change is on record?
**A.** The log2 fold change was -0.032.

**Q.** How did the log2 fold change turn out when WDR61 (UniProt Q9GZS3) was run?
**A.** Its log2 fold change is 0.012.

**Q.** How did the log2 fold change turn out when TRIM28 (UniProt Q13263) was run?
**A.** The log2 fold change was 0.009.

**Q.** For UBAP2L isoform 1 (UniProt Q14157), which log2 fold change is on record?
**A.** The log2 fold change was 0.011.

**Q.** UBR2 (UniProt Q8IWV8) was tested. Which log2 fold change did it give?
**A.** Its log2 fold change is -0.28.

**Q.** For UBE2J2 isoform 3 (UniProt Q8N2K1), which log2 fold change is on record?
**A.** The log2 fold change was -0.144.

**Q.** For VPS13B (UniProt Q7Z7G8), which log2 fold change is on record?
**A.** The log2 fold change was 0.031.

**Q.** With WRB (UniProt O00258) as the target, how does the log2 fold change read?
**A.** Its log2 fold change is 0.01.

**Q.** With XPOT (UniProt O43592) as the target, how does the log2 fold change read?
**A.** The log2 fold change was -0.001.

**Q.** UBE4B isoform 4 (UniProt O95155) was tested. Which log2 fold change did it give?
**A.** The log2 fold change was -0.003.

**Q.** For VWA3B isoform 6 (UniProt Q502W6), which log2 fold change is on record?
**A.** The log2 fold change was 0.064.

**Q.** VPS53 isoform 4 (UniProt Q5VIR6) was tested. Which log2 fold change did it give?
**A.** Its log2 fold change is -0.007.

**Q.** How did the log2 fold change turn out when UXT isoform 2 (UniProt Q9UBK9) was run?
**A.** The log2 fold change was -0.077.

**Q.** How did the log2 fold change turn out when TMEM189-UBE2V1 (UniProt I3L0A0) was run?
**A.** The log2 fold change was 0.048.
